# Nrf2 activator: activates Nrf2 signaling | AREc32 ARE-luciferase reporter (MCF7-derived line), luminescence, 24 h | Potency, µM (series often up to 46.1 µM), inactives show at the top dose activation, most hits filed as activators | 410,000 compounds, 0.31% hits | AID 624171; further: % of control where 0% means no effect; nearly all actives have a fitted effect of over 65% in size
#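 Luminescent ARE reporter assay in AREc32_Fluc cells: overnight plating at 37 deg C, 24 hr compound incubation, Steady-Glo added, 30 min RT before reading.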
# Nrf2 block: inhibitors of Nrf2 signaling. A549 ARE-Fluc reporter, luciferase luminescence, 18-24 h. Potency, µM (top dose mostly 46 µM), without a hit: top-dose activity change, negative = inhibition, usual class: inhibitors. 360,000 compounds, 2.1% hits. AID 504444; further: on the % scale 0 is the no-effect control and ±100 the full control effect; nearly all actives have a fitted effect of over 60% in size
#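 Nrf2 activity is the BugLite luminescence, read 15 min after reagent at room temperature, following CellTiter-Fluor cytotoxicity readout (30 min, 37C). Compound titrations were applied for 18-24 h to 5000 A549 ARE_Fluc cells/well in 5% FBS OPTI-MEM.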
# Pin1 inhibitor: blocks the human prolyl isomerase Pin1 | Q13526 | Pin1 FP peptide displacement, HiFluor488, 10 min | Potency, µM (series often up to 115 µM), without a hit: top-dose activity, negative = inhibition, usual class: inhibitors | 390,000 compounds, 0.009% hits | AID 504891; active means well fitted inhibition curve with a large enough effect in the polarisation, with a control signal flat, not every such curve was filed as active; inconclusive means small, poorly fitted or top-dose-only effect, or effect the other way, or a change in a side signal; inactive means no such curve, though single readings can be large or run the other way; the % refers to the polarisation; further: on the % scale 0 is the no-effect control and ±100 the full control effect
# Target sequence (Q13526 whole entry, looked up): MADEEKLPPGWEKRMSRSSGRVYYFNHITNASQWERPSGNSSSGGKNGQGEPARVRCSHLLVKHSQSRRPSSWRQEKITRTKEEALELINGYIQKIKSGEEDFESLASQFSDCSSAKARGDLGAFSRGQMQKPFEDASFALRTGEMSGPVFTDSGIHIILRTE
# A549 viability: counter-screen for Nrf2 inhibitors: cytotoxicity in A549 cells; A549 ARE-Fluc cells, CellTiter-Fluor viability, 18-24 h; Potency, µM (highest dose often 46 µM), for the others: at the highest dose activity change, negative = cytotoxicity, hits mostly inhibitors; 390,000 compounds, 0.16% hits; AID 504648; further: on the % scale 0 is the no-effect control and ±100 the full control effect
#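 A549 ARE-Fluc cells in 5% FBS OPTI-MEM, 5000 cells/well, rested 2 h then exposed to compounds in concentration-response for 18-24 h at 37 °C. Viability by CellTiter-Fluor fluorescence (Ex 405/Em 525) after 30 min; luciferase luminescence (BugLite, 15 min, RT) read afterwards.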
# Starred values were filed as active, the others as inactive; ? = inconclusive; . = no result given; ! = repeats disagree; [ ] = dose if it differs, or a comment. An excerpt weighted towards active compounds, which were near 2.2% of everything screened. Unless noted, the call rests on the fitted dose curve; in most records, active means well fitted curve in the direction sought with a large enough effect; inconclusive means small, poorly fitted or top-dose-only effect, or another doubt; inactive means no such curve, though single readings can be large; an effect the other way counts as inactive or inconclusive. Potency means the concentration at half of the fitted maximal effect.
SMILES,Nrf2 activator,Nrf2 block,Pin1 inhibitor,A549 viability
CCCc1ccc(OC(C)c2nc(-c3ccc(-n4cccc4)cc3)no2)cc1 (stereo not drawn),-0.6%,23.1µM*,1.3%,-14.3%
CC(C)Oc1ccc(C(=O)Nc2nnc(SCC(=O)N3CCOCC3)s2)cc1,-1.6%,5.17µM*,-3.0%,-2.8%
N/C(=N\OC(=O)c1ccc(Cl)cc1Cl)c1ccncc1,25.5%,?,51.9%,3.7%
CCC(=O)O[C@]1(C(=O)CCl)[C@@H](C)C[C@H]2[C@@H]3CCC4=CC(=O)C=C[C@]4(C)[C@@]3(F)[C@@H](O)C[C@@]21C,-0.5%,?,0.9%,-7.2%
Oc1ccc(CCc2ccccc2)c2cccnc12,.,?,?,-1.3%
COc1cccc(C2C=C(c3ccc(C)cc3)Nc3c(C(=O)Nc4ccc(F)cc4)cnn32)c1OC (stereo not drawn),-0.7%,?,-0.8%,-0.3%
O=C(Nc1cc(F)ccc1F)N1CCN(c2ccnc3cc(Cl)ccc23)CC1,2.7%,16.4µM*,1.7%,-2.1%
COc1ccc(-c2noc(CSc3nc4ccccc4[nH]3)n2)cc1OC,0.8%,20.6µM*,36.3%,-10.8%
O=C(NCCc1ccccc1)c1ccc2c(c1)OCCCO2,-1.9%,2.06µM*,-2.1%,-0.8%
COc1ccc(S(=O)(=O)N(CC(=O)N2CCC(C)CC2)c2ccc(C)cc2)cc1,-1.0%,-2.9%,?,-16.0%
COCC1CCN(C(=O)c2cc(COc3cccc4cnccc34)on2)CC1,-0.5%,?,-1.0%,-1.3%
S=c1[nH]nc(COc2ccccc2)n1/N=C/C=C/c1ccco1,12.6µM*,10.0%,?,0.1%
COc1ccc(-c2ccc3ncnc(NCc4ccc(C)o4)c3c2)cc1OC,.,-22.6%,1.7%,-14.7%
CCCN1C(=O)C(Cc2nc3ccccc3c(=O)n2-c2ccc(OC)cc2)c2cc(C)ccc21 (stereo not drawn),0.1%,?,-3.3%,-17.6%
CCOCCCNC(=O)/C(C#N)=C/c1cc(OC)c(O)c([N+](=O)[O-])c1,3.1%,-4.5%,-5.5%,18.4µM*
CCc1sc(-c2cc3cccc(OC)c3oc2=O)nc1-c1ccccc1,.,4.2%,2.9%,-2.0%
Cc1ccccc1OCC(=O)Nc1ccc(N2CCN(C(=O)c3ccco3)CC2)cc1,3.0%,14.6µM*,-3.7%,-23.4%
COc1ccc(C(C(=O)NC(C)(C)C)N(C[C@H]2CC[C@@H]([C@@H]3CC[C@H](CO)O3)O2)C(=O)c2ccccc2)cc1 (stereo partly drawn),-0.9%,7.5%,-7.9%,-3.5%
O=C(COC(=O)c1ccc(C(F)(F)F)cc1)NC(=O)C1CCCCC1,.,?,-2.5%,2.9%
O=C(c1cnn2c(C(F)(F)F)cc(-c3ccccc3)nc12)N1CCCCC1c1cccnc1 (stereo not drawn),-0.2%,?,-2.1%,3.2%
CCCCN(C)CCNC(=O)C1CCN(c2nc3ccc(CC)cc3s2)CC1,6.9%,7.0%[9.27 µM],2.5%,1.7%
CC(=O)OCON[N+]([O-])=NC1CCCCC1,.,5.3%,-20.7%,1.2%
Cn1c(=O)c2nc(NCc3ccccc3)sc2n(C)c1=O,2.51µM*,?,-1.2%,-0.5%
O=C(CSc1nc2ccccc2c(=O)n1Cc1ccco1)c1ccc(F)cc1,0.3%,11.6µM*,?,1.7%[1.84 µM]
CCN(Cc1ccccc1)S(=O)(=O)c1cc(C(=O)NC2CCCCCC2)ccc1OC,0.0%,?,10.9%,?
SMILES,Nrf2 activator,Nrf2 block,Pin1 inhibitor,A549 viability
O=C(NCCCN1CCOCC1)c1cccc(S(=O)(=O)N2CCN(c3ccccc3)CC2)c1,2.8%,7.1%,-0.7%,3.3%
COc1ccc(NS(=O)(=O)c2ccc(C)c(C(=O)NC3CCN(Cc4ccccc4)CC3)c2)cc1,1.6%,13µM*,1.7%,-28.5%
Cc1ccc(Cl)cc1NS(=O)(=O)c1cc2c(cc1F)NC(=O)CC2,.,-13.4%,-6.8%,14.0%
O=C(Nc1ccc(Cl)cc1)N1CCN(c2ccc3nnc(-c4ccc(F)cc4)n3n2)CC1,3.4%,20.6µM*,5.9%,?
O=[S+]([O-])(c1ccc2c(c1)OCCO2)N1CCN([S+](=O)([O-])c2c(F)cc(Br)cc2F)CC1,.,-6.7%,3.1%,10.2%
O=C(NCc1ccc2c(c1)OCO2)C(=O)NCC1OCCN1S(=O)(=O)c1ccc(Br)cc1 (stereo not drawn),0.9%,?,19.0%,-0.6%
Cc1nnc(SCC(=O)Nc2ccc(Br)cc2)[nH]c1=O,-0.2%,12.6%,-5.7%,12.2%
Cc1sc(-n2cccc2)c(C(C)NC(=O)Nc2ccccc2Cl)c1C (stereo not drawn),0.6%,-75.2%,2.6%,-13.0%
O=C(Nc1ccc(OC(F)F)cc1)c1ncc(Cl)c(Cl)c1Cl,7.08µM*,1.3%,5.0%,5.8%
CNC(=O)c1cnc2sc(N3CCCCCC3)nn2c1=O,4.2%,?,-0.9%,8.9%
O=C(NCCc1c[nH]c2ccccc12)C(=O)NCC1OCCN1S(=O)(=O)c1ccc(Cl)cc1 (stereo not drawn),-1.2%,23.1µM*,11.7%,-11.9%
O=[N+]([O-])c1ccc(C(=S)N2CCN(c3ccc(F)cc3)CC2)cc1,3.1%,18.4µM*,-0.3%,-1.1%
COc1cc2nc(NC(=O)c3ccc(F)cc3Cl)sc(=O)c2cc1OC,0.3%,6.51µM*,?,2.2%
Cc1cc(C)cc(NC(=O)c2ccc(CN3CCc4ccccc4C3)cc2)c1,4.1%,14.6µM*,0.9%,-29.0%
COc1cc2nc(SCc3cccc(Cl)c3)n3nc(CCn4nc(C)cc4C)nc3c2cc1OC,-0.4%,-1.0%,1.6%,16.8%
Cn1nnc2c(N3CCN(Cc4ccccc4)CC3)ncnc21,.,?,1.8%,7.9%
N#CCC(=O)Nc1ccc(C(=O)NNC(=S)NC2CCCCC2)cc1,-0.2%,-3.1%,-4.9%,0.7%
CN1CCN(c2ccc(CNc3nn4c(=O)c5ccccc5nc4s3)cc2)CC1,.,.,0.6%,.
COc1cc(C(=O)Nc2nc(C)c(Cc3ccc4c(c3)OCO4)s2)cc(OC)c1OC,4.3%,14.6µM*,8.1%,-0.3%
CCc1ccc2[nH]c(=O)c(C3C(C#N)=C(N)Oc4c3ccc3cccnc43)cc2c1 (stereo not drawn),-0.4%,14.6µM*,?,?
Nc1ccc2c(c1)C(=O)N(c1ccc3ccccc3c1)C2=O,.,?,-1.0%,?
CCCCN(CCCC)CC1OCc2ccccc2CO1,-0.5%,4.6%,3.9%,0.0%[1.84 µM]
CN(Cc1ccc(F)cc1)C(=O)c1cccc(S(=O)(=O)N2CCN(c3ccccc3)CC2)c1,1.9%,23.1µM*,13.1%,-12.0%
CC(Oc1ccc(Br)cc1Cl)C(=O)Nc1ccncc1 (stereo not drawn),-1.1%,20.6µM*,-9.2%,0.3%
